Measurements: PubChem BioAssay
The source made the active and inactive calls.

How the values were obtained:
[1] = small molecules captured by biotinylated probe aFSTL3 – biochemical, small-molecule microarray, fluorescence 635/667, stem cell growth factor project, primary screen (AID 1064); conditions: higher = more signal;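 also: measures binding of the biotinylated anti-FSTL3 antibody to printed compounds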
[2] = binders from COS7 lysate, DM2A8 probe, primary screen, torsin A project, cell lysate, small-molecule microarray, fluorescence 635/667 (AID 1065); conditions: higher = more signal, COS7 lysate expressing mutant human TOR1A
[3] = small molecules captured by biotinylated probe aFGF2 – biochemical, small-molecule microarray, fluorescence 635/667, stem cell growth factor project, primary screen (AID 1067); conditions: higher = more signal;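 also: measures binding of biotinylated aFGF2 protein to printed compounds on slides; z-score merges feature fluorescence and signal-to-noise across triplicate slides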
[4] = small molecules captured by biotinylated probe aFGF10 – biochemical, small-molecule microarray, fluorescence 635/667, stem cell growth factor project, primary screen (AID 1071); conditions: higher = more signal;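 also: score merges 667 nm spot intensity and signal to noise from triplicate slides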
[5] = molecular target: Neurogenic locus notch homolog protein 2 (Homo sapiens) (UniProt Q04721); assay: small molecules binding Notch2 protein – biochemical, small-molecule microarray, 635 nm fluorescence, stem cell growth factors, primary screen (AID 1073); conditions: higher = more signal
[6] = molecular target: Pro-neuregulin-1, membrane-bound isoform (Homo sapiens) (UniProt Q02297); assay: small molecules binding neuregulin-1 protein – biochemical, small-molecule microarray, fluorescence 635/667, psychiatric disease protein project, primary screen (AID 1075); conditions: NRG1 binding, 635 nm fluorescence, higher = more signal;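 also: score combines 667 nm spot fluorescence with signal to noise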
[7] = tested on: Neuregulin-1 EGF-like domain; assay: small molecules binding NRG1 EGF domain – biochemical, small-molecule microarray, 635 nm fluorescence, primary screen (AID 1081); conditions: higher = more signal;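 also: binding of the protein to compounds printed on small-molecule microarray slides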
[8] = FRG1 expression reporter modulators in myotubes – cell-based, C2C12 myotubes, firefly/Renilla luciferase, luminescence, FRG1 inhibition for FSHD, primary screen (AID 1084); conditions: FRG1 promoter luciferase, higher = more signal, called active from +8 up or from −8 down
[9] = small molecules captured by biotinylated probe aFST – biochemical, small-molecule microarray, fluorescence 635/667, stem cell growth factor project, primary screen (AID 1086); conditions: higher = more signal;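 also: score merges 667 nm fluorescence with signal-to-noise of each printed compound spot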
[10] = binders of probe aHhip on microarray, primary screen, stem cell growth factor project, biochemical, small-molecule microarray, fluorescence 635/667 (AID 1087); conditions: higher = more signal;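 also: score merges spot fluorescence at 667nm with spot signal to noise ratio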
[11] = tested on: PRMT1 (protein arginine N-methyltransferase 1); assay: small molecules binding arginine methyltransferase PRMT1 – biochemical, small-molecule microarray, 635 nm fluorescence, primary screen (AID 1088); conditions: higher = more signal;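 also: binding of Prmt1 protein to compounds spotted on small-molecule microarray slides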
[12] = growth effects on S. cerevisiae YJM789 – YJM789 clinical isolate, OD600, 24 h, basal, primary screen (AID 1089); conditions: higher = more signal, called active from +8 up or from −8 down;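 also: growth of clinical yeast isolate S. cerevisiae YJM 789 seeded 1000 cells per well; test concentration not given here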
[13] = S. pombe growth modifiers, basal conditions – strain 972, OD600, 24 h, no modulator, primary screen (AID 1090);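 also: basal condition with compound alone and no growth modifier present; test concentration not given here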; conditions: S. pombe 972 growth, higher = more signal, called active from +8 up or from −8 down
[14] = budding yeast growth modifiers under rapamycin – strain BY4716, OD600, 96 h, primary screen (AID 1091); also: test concentration not given here; conditions: S. cerevisiae BY4716 + rapamycin, higher = more signal, called active from +8 up or from −8 down
[15] = molecular target: Torsin-1A-interacting protein 2 (Homo sapiens) (UniProt Q8NFQ8); assay: small molecules binding lysate-expressed LULL1 – cell lysate, human LULL1 lysate, 635/667 nm fluorescence, primary screen (AID 1092); conditions: small-molecule microarray, hLULL1 lysate binding, 635 nm fluorescence; higher = more signal;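 also: probe is lysate of COS7 cells overexpressing human LULL1; score merges per-feature 667 nm fluorescence with signal-to-noise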
[16] = optical density change of DRC41 E. coli – strain DRC41, OD650, 24 h, E. coli filamentation project, primary screen (AID 1093);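 also: MC1000 strain lacking acrAB efflux and sulA so SOS filamentation is blocked; test concentration not given here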; conditions: E. coli DRC41 growth, higher = more signal, called active from +8 up or from −8 down
[17] = probe aLefty2 binding to arrayed compounds – biochemical, biotinylated probe, 635/667 nm fluorescence, primary screen (AID 1094); conditions: small-molecule microarray, higher = more signal;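 also: score merges spot fluorescence near 667 nm with spot signal-to-noise ratio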
[18] = tested on: Noggin (protein binding on small-molecule microarray); assay: small molecules binding Noggin protein – biochemical, 635/667 nm fluorescence, primary screen (AID 1095); conditions: 635 nm fluorescence, higher = more signal;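 also: score merges 667 nm feature fluorescence with signal to noise over triplicate slides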
[19] = molecular target: Neurogenic locus notch homolog protein 3 (Homo sapiens) (UniProt Q9UM47); assay: small molecules binding NOTCH3 protein – biochemical, 635/667 nm fluorescence, primary screen (AID 1096); conditions: small-molecule microarray, 635 nm fluorescence, higher = more signal
[20] = probe aEGFR binding to arrayed compounds – biochemical, biotinylated probe, 635/667 nm fluorescence, primary screen (AID 1097); conditions: small-molecule microarray, higher = more signal;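 also: probe is a biotinylated anti-EGFR antibody binding compounds printed on slides; score combines fluorescence near 667 nm and signal to noise of each spot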

Torsin-1A-interacting protein 2 (Homo sapiens), sequence (Q8NFQ8 whole entry, looked up): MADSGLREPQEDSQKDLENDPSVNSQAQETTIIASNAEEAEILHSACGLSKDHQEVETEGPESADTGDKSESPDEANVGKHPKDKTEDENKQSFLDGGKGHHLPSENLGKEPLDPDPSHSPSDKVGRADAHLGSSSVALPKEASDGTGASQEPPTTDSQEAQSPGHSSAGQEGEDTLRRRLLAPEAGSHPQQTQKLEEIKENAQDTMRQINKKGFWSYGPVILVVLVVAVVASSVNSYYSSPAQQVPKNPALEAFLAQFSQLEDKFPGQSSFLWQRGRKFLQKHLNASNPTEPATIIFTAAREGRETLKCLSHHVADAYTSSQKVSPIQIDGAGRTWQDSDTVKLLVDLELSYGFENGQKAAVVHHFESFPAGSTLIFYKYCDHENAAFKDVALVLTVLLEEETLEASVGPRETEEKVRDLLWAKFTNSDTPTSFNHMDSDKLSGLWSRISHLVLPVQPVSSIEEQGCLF
Neurogenic locus notch homolog protein 3 (Homo sapiens), sequence (Q9UM47 whole entry, looked up): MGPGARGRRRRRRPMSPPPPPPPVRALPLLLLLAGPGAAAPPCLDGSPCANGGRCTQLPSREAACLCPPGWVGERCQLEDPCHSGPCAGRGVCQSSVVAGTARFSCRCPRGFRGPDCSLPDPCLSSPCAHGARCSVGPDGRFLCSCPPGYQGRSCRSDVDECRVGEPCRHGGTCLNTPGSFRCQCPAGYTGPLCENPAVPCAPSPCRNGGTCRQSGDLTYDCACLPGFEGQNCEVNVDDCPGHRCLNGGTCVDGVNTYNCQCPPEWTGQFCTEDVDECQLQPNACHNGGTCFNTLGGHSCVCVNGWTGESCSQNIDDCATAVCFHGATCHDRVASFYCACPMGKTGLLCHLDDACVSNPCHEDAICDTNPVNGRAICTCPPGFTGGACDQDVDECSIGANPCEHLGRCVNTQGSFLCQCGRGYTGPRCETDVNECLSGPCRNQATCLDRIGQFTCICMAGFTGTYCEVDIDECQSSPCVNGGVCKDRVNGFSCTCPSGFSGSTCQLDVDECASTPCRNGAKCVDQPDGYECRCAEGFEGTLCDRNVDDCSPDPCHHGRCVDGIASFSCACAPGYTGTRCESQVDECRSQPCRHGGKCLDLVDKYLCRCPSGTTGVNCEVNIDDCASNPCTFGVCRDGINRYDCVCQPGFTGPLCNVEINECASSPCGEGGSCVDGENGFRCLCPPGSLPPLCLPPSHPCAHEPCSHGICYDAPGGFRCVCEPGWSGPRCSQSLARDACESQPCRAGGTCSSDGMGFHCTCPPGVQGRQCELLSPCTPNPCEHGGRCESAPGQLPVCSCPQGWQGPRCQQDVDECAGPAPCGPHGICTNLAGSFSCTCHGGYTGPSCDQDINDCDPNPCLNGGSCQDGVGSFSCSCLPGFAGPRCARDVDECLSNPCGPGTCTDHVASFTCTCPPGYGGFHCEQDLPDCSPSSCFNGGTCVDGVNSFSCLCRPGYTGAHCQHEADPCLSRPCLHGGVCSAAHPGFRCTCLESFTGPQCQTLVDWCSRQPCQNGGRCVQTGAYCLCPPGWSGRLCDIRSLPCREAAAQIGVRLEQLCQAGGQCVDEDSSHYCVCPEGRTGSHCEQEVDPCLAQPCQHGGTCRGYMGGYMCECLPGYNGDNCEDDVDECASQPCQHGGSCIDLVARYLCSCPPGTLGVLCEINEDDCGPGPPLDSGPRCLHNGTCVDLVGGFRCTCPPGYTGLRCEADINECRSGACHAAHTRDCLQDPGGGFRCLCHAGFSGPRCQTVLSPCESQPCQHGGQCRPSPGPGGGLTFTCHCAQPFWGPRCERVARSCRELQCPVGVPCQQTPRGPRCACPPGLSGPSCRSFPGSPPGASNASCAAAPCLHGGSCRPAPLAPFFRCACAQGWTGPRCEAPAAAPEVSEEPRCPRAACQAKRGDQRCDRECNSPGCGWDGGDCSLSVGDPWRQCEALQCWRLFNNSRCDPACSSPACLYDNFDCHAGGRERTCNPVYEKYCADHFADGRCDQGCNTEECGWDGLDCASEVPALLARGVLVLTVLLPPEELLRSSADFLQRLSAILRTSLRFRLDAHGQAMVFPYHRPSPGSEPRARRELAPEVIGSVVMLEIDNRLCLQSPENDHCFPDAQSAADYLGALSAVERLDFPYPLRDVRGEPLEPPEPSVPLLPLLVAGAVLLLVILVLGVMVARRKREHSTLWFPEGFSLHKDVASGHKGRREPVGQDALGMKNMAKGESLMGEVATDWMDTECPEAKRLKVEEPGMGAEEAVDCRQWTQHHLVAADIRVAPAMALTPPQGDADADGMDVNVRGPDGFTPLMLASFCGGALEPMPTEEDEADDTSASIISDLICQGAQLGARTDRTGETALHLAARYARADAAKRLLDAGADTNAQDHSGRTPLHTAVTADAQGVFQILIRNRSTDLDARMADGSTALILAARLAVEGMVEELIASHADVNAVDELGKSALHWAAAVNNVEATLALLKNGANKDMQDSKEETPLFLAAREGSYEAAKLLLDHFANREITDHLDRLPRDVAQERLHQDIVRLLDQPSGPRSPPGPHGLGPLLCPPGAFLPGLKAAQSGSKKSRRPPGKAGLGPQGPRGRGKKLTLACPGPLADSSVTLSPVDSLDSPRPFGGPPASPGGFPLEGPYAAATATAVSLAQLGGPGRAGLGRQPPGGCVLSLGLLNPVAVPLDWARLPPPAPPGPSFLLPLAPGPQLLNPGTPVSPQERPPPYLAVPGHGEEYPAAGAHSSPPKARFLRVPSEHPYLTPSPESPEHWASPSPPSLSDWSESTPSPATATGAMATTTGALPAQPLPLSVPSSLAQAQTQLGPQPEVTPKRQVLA
Pro-neuregulin-1, membrane-bound isoform (Homo sapiens), sequence (Q02297 whole entry, looked up, the tested form may be a part, canonical isoform): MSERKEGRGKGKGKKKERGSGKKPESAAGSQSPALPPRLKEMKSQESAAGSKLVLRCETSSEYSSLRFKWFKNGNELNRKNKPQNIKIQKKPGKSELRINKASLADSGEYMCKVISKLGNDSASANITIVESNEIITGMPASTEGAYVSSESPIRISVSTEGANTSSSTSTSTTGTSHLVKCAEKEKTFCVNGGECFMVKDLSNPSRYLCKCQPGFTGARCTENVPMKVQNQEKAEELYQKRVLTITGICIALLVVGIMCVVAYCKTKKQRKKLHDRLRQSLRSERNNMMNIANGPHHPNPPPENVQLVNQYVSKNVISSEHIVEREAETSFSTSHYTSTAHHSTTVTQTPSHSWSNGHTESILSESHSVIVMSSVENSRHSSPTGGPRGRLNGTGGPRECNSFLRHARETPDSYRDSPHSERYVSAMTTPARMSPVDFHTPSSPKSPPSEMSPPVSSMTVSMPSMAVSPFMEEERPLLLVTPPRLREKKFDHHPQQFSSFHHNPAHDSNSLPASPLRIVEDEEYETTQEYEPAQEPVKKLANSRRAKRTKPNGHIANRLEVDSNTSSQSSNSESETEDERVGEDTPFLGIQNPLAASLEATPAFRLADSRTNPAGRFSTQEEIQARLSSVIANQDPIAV

CCC[C@@H]1C=C(C(=O)OCC)[C@H](c2ccccc2)N1S(=O)(=O)c1ccc(C)cc1
composite z-score [1]: 0.483
composite z-score [2]: 0.379
composite z-score [3]: 0.137
composite z-score [4]: 0.88
composite z-score [5]: 1.66
composite z-score [6]: 1.09
composite z-score [7]: 1.06
z-score [8]: -1.56 (inactive)
composite z-score [9]: 1.2
composite z-score [10]: -0.105
composite z-score [11]: 1.57
z-score [12]: 0.73 (inactive)
z-score [13]: 1.67 (inactive)
z-score [14]: 1.7 (inactive)
composite z-score [15]: 0.352
z-score [16]: -0.209 (inactive)
composite z-score [17]: 0.326
composite z-score [18]: 0.0974
composite z-score [19]: 1.08
composite z-score [20]: 0.21

COc1ccc(CCNC(=O)[C@@]2(Sc3ccc(C)cc3)CC(=O)N(C(C)C)[C@@H]2c2ccc(CO)cc2)cc1
composite z-score [1]: 1.09
composite z-score [2]: 0.53
composite z-score [3]: -0.129
composite z-score [4]: -0.0606
composite z-score [5]: -1.35
composite z-score [6]: 0.871
composite z-score [7]: 0.401
z-score [8]: -0.921 (inactive)
composite z-score [9]: -0.686
composite z-score [10]: 0.021
composite z-score [11]: 0.633
z-score [12]: 0.956 (inactive)
z-score [13]: 0.0503 (inactive)
z-score [14]: 0.088 (inactive)
composite z-score [15]: 2.09
z-score [16]: -0.015 (inactive)
composite z-score [17]: 0.0507
composite z-score [18]: -1.4
composite z-score [19]: -1.15
composite z-score [20]: -0.249

COCCOC(=O)N1C(=O)[C@@]2(c3cc(C#CC4(O)CCCCCC4)ccc31)[C@H](C(=O)NC[C@H](O)c1ccccc1)[C@H]1C(=O)O[C@H](c3ccccc3)[C@H](c3ccccc3)N1[C@@H]2c1ccc(O)cc1
composite z-score [1]: -0.0443
composite z-score [2]: 0.224
composite z-score [3]: -0.0193
composite z-score [4]: 1
composite z-score [5]: 0.496
composite z-score [6]: 0.802
composite z-score [7]: 1.28
z-score [8]: -0.0865 (inactive)
composite z-score [9]: 0.153
composite z-score [10]: 0.176
composite z-score [11]: 1.48
z-score [12]: 0.295 (inactive)
z-score [13]: 0.956 (inactive)
z-score [14]: 0.927 (inactive)
composite z-score [15]: 2.49
z-score [16]: 1.43 (inactive)
composite z-score [17]: -0.0289
composite z-score [18]: 0.3
composite z-score [19]: 0.871
composite z-score [20]: -0.0703

Cc1c(-c2ccc(-c3ccc(Cl)c(Cl)c3)o2)nc(-c2ccccc2)c2c1CO[Si]2(C(C)C)C(C)C
composite z-score [1]: -0.0834
composite z-score [2]: 0.343
composite z-score [3]: -0.047
composite z-score [4]: 0.42
composite z-score [5]: -0.558
composite z-score [6]: 0.568
composite z-score [7]: 0.294
z-score [8]: 0.422 (inactive)
composite z-score [9]: -0.324
composite z-score [10]: 0.21
composite z-score [11]: 0.371
z-score [12]: -0.657 (inactive)
z-score [13]: -1.69 (inactive)
z-score [14]: 0.069 (inactive)
composite z-score [15]: 0.867
z-score [16]: -1.34 (inactive)
composite z-score [17]: -0.216
composite z-score [18]: 0.423
composite z-score [19]: -0.0183
composite z-score [20]: -0.231

COC(=O)c1c(CC[C@@H](CO)NC(=O)N[C@@H](Cc2ccccc2)Cn2cc(-c3cncn3C)nn2)oc(C(C)=O)c1C(=O)OC
composite z-score [1]: -0.42
composite z-score [2]: 0.259
composite z-score [3]: -0.129
composite z-score [4]: 0.716
composite z-score [5]: -0.451
composite z-score [6]: 1.67
composite z-score [7]: 1.29
z-score [8]: 0.691 (inactive)
composite z-score [9]: 0.0625
composite z-score [10]: -0.0401
composite z-score [11]: 1.51
z-score [12]: 0.268 (inactive)
z-score [13]: -0.0536 (inactive)
z-score [14]: -0.131 (inactive)
composite z-score [15]: 2.99
z-score [16]: 0.916 (inactive)
composite z-score [17]: -0.215
composite z-score [18]: 0.801
composite z-score [19]: 0.912
composite z-score [20]: -0.142

C[N+](C)(C)CCCCCCNC(=O)[C@@H]1C[C@@H]2C(=O)N[C@@H](Cc3ccccc3)C(=O)N2[C@@H]1c1ccc(O)cc1
composite z-score [1]: -0.283
composite z-score [2]: 1.18
composite z-score [3]: -0.0138
composite z-score [4]: 0.33
composite z-score [5]: 0.581
composite z-score [6]: 1.73
composite z-score [7]: 1.03
z-score [8]: 2.56 (inactive)
composite z-score [9]: 0.957
composite z-score [10]: 0.0373
composite z-score [11]: 1.54
z-score [12]: -0.351 (inactive)
z-score [13]: -0.193 (inactive)
z-score [14]: -0.496 (inactive)
composite z-score [15]: 3.06
z-score [16]: -0.0343 (inactive)
composite z-score [17]: -0.183
composite z-score [18]: 1.46
composite z-score [19]: 1.04
composite z-score [20]: 0.0144

C#CCN=C(N)N
composite z-score [1]: -0.504
composite z-score [2]: 0.147
composite z-score [3]: -0.127
composite z-score [4]: 0.209
composite z-score [5]: 0.389
composite z-score [6]: 0.748
composite z-score [7]: 1.01
z-score [8]: 0.007 (inactive)
composite z-score [9]: 0.224
composite z-score [10]: -0.226
composite z-score [11]: 0.21
z-score [12]: -0.303 (inactive)
z-score [13]: -0.349 (inactive)
z-score [14]: -0.247 (inactive)
composite z-score [15]: 0.737
z-score [16]: -0.291 (inactive)
composite z-score [17]: -0.18
composite z-score [18]: 0.759
composite z-score [19]: 0.562
composite z-score [20]: 0.0768

COC(=O)C1=CC(CCCO)=CC(c2ccc(CN3CCCC3)cc2)N(Cc2sc3ccccc3c2Cl)C=C1C(=O)OC (stereo not given)
composite z-score [1]: 0.688
composite z-score [2]: 2.31
composite z-score [3]: 0.321
composite z-score [4]: 1.31
composite z-score [5]: 1.73
composite z-score [6]: 2.43
composite z-score [7]: 1.32
z-score [8]: -0.591 (inactive)
composite z-score [9]: 1.21
composite z-score [10]: 0.167
composite z-score [11]: 1.54
z-score [12]: -3.34 (inactive)
z-score [13]: -7.33 (inactive)
z-score [14]: -1.39 (inactive)
composite z-score [15]: 3.3
z-score [16]: -0.542 (inactive)
composite z-score [17]: 0.91
composite z-score [18]: 0.766
composite z-score [19]: 1.04
composite z-score [20]: 0.681

CC1CC/C=C\[C@H]2OC34C=CCN(c5ccc(Cl)cc5)C(=O)[C@H]3N(CCCO)C(=O)[C@]4(C)C2C(=O)O1 (stereo not given in full)
composite z-score [1]: 0.316
composite z-score [2]: -1.4
composite z-score [3]: -0.162
composite z-score [4]: -1.11
composite z-score [5]: -0.932
composite z-score [6]: 1.38
composite z-score [7]: 1.64
z-score [8]: -0.0856 (inactive)
composite z-score [9]: -0.558
composite z-score [10]: -0.296
composite z-score [11]: -1.33
z-score [12]: 0.0887 (inactive)
z-score [13]: -0.117 (inactive)
z-score [14]: 1.13 (inactive)
composite z-score [15]: -0.265
z-score [16]: -0.643 (inactive)
composite z-score [17]: -0.154
composite z-score [18]: -0.774
composite z-score [19]: -0.105
composite z-score [20]: -0.151
